Results as given in PubChem BioAssay AID720597 (Broad Institute, 2013).
Potency and affinity values are given separately. Activity calls are given as the source filed them.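 The calls were made as follows: active = fitted half-maximal dose no more than twice the top valid tested dose, for compounds that lower signal; inconclusive = fit invalid, or curve flat with activity between -70 and -30; inactive = potency past limit, curve flat within ±30, or signal increasing.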

biological target: NAD-dependent protein deacylase sirtuin-5, mitochondrial (Homo sapiens) (UniProt Q9NXA8); test: blockers of sirtuin-5 peptide desuccinylation – biochemical, fluorescence imaging, cherry-pick, set 6, dose response (AID 720597); conditions: Purified SirT5, succinyl-peptide-AMC/trypsin fluorescence; series mostly up to 15 µM;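 also: lower AMC signal can also come from blocking the trypsin step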
Sequence (Q9NXA8 whole entry, looked up): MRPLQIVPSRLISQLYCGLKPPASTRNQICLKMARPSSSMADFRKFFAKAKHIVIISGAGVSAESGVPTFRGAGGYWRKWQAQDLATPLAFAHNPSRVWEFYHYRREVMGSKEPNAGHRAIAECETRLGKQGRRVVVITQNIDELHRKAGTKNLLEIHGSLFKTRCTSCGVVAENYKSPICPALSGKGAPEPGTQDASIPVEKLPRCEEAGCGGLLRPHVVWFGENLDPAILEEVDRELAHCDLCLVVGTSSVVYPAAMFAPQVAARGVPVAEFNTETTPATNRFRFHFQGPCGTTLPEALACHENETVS

Row | Structure (SMILES) | outcome
1 | C[C@H](CO)N1C[C@H](C)[C@H](CN(C)S(=O)(=O)c2ccc(F)cc2)Oc2cc(C#Cc3ccc(F)cc3)ccc2S1(=O)=O | inactive
2 | CC(=O)N(C)C[C@H]1Oc2ncc(C3=CCCC3)cc2C(=O)N([C@H](C)CO)C[C@H]1C | inactive
3 | Cc1cccc(-c2ccc([C@H]3[C@H]4CN(S(=O)(=O)c5cccc(F)c5)CC(=O)N4[C@H]3CO)cc2)c1 | inactive
4 | COc1ccccc1-c1ccc2c(c1)O[C@H](CN(C)S(=O)(=O)c1ccccc1)[C@@H](C)CN([C@@H](C)CO)S2(=O)=O | inactive
5 | C[C@@H]1CN([C@@H](C)CO)S(=O)(=O)c2ccc(C#Cc3ccc(F)cc3)cc2O[C@@H]1CN(C)S(=O)(=O)c1ccc(F)cc1 | inactive
6 | CO[C@H](CN(C)C(=O)c1ccc2c(c1)OCO2)[C@H](C)CN([C@H](C)CO)S(=O)(=O)c1ccccc1 | inactive
7 | COc1ccc(S(=O)(=O)Nc2ccc3c(c2)C(=O)N([C@@H](C)CO)C[C@@H](C)[C@@H](CN(C)S(=O)(=O)c2cccs2)OCCCC[C@H](C)O3)cc1 | inactive
8 | C[C@H]1CN([C@@H](C)CO)S(=O)(=O)c2ccc(C#CC3CC3)cc2O[C@H]1CN(C)Cc1ccccc1F | inactive
9 | COc1ccc(S(=O)(=O)N2CCC3(CC2)CN(C(=O)c2cccnc2)[C@@H](CO)c2c3c3ccc(OC)cc3n2C)cc1 | inactive
10 | CC(C)CC#Cc1ccc2c(c1)O[C@H](CN(C)S(=O)(=O)c1cccc(F)c1)[C@@H](C)CN([C@@H](C)CO)S2(=O)=O | inactive
11 | Cc1noc(C)c1NC(=O)Nc1cccc2c1O[C@H](CN(C)Cc1ccc(Oc3ccccc3)cc1)[C@@H](C)CN([C@H](C)CO)C2=O | inactive
12 | COc1ccc(S(=O)(=O)N(C)C[C@H]2OCCCC[C@H](C)Oc3ccc(NS(=O)(=O)c4ccc(C)cc4)cc3C(=O)N([C@@H](C)CO)C[C@H]2C)cc1 | inactive
13 | C[C@H](CO)N1C[C@H](C)[C@@H](CN(C)S(=O)(=O)c2cccc(F)c2)Oc2ncc(C#CC3CCCCC3)cc2C1=O | inactive
14 | C[C@@H]1CN([C@@H](C)CO)C(=O)c2cc(NC(=O)C3CC3)ccc2O[C@@H]1CN(C)S(=O)(=O)c1cn(C)cn1 | inactive
15 | C[C@@H]1CN([C@@H](C)CO)S(=O)(=O)c2ccc(C#CC3CC3)cc2O[C@H]1CN(C)Cc1ccccc1F | inactive
16 | COc1ccc(S(=O)(=O)Nc2ccc3c(c2)C(=O)N([C@@H](C)CO)C[C@H](C)[C@H](CN(C)Cc2ccc(Oc4ccccc4)cc2)O3)cc1 | inactive
17 | O=C(CCN1CCCCC1)N[C@@H]1CC[C@H](CC(=O)N2CCC(Cc3ccccc3)CC2)O[C@@H]1CO | inactive
18 | C[C@@H]1CN([C@H](C)CO)C(=O)c2cc(NS(=O)(=O)c3ccccc3)ccc2O[C@@H](C)CCCCO[C@H]1CN(C)Cc1ccc(C(F)(F)F)cc1 | inactive
19 | Cc1ccccc1S(=O)(=O)N1CCCCN2[C@H](CO)[C@@H](c3ccc(-c4ccccc4)cc3)[C@@H]2C1 | inactive
20 | COc1ccc([Si](C)(C)[C@H]2[C@H](CCn3cc([C@H](O)c4ccccc4)nn3)O[C@@]3(C(=O)N(Cc4cccc(N5CCOC5=O)c4)c4ccccc43)[C@@H]2C)cc1 | inactive

Row | Structure (SMILES) | outcome
21 | Cc1ccc(S(=O)(=O)N(C)C[C@@H]2OCCCC[C@H](C)Oc3ccc(NS(=O)(=O)c4ccc(Cl)cc4)cc3C(=O)N([C@@H](C)CO)C[C@@H]2C)cc1 | inactive
22 | CN(C)C(=O)c1cccc(-c2ccc([C@H]3[C@@H](CO)N4CCCCN(S(C)(=O)=O)C[C@H]34)cc2)c1 | inactive
23 | CNC[C@H]1Oc2ccc(NC(=O)Nc3ccc(F)cc3)cc2CC(=O)N([C@@H](C)CO)C[C@H]1C | inactive
24 | C[C@@H]1CN([C@@H](C)CO)S(=O)(=O)c2ccc(/C=C/c3ccccc3)cc2O[C@H]1CN(C)C(=O)NC1CCCCC1 | inactive
25 | COc1ccc(NC(=O)Nc2ccc3c(c2)C(=O)N([C@H](C)CO)C[C@H](C)[C@@H](CN(C)Cc2ccc(C(F)(F)F)cc2)O3)cc1 | inactive
26 | COc1ccc(NC(=O)Nc2ccc3c(c2)C(=O)N([C@H](C)CO)C[C@H](C)[C@@H](CN(C)S(=O)(=O)c2cccs2)OCCCC[C@@H](C)O3)cc1 | inactive
27 | CC(C)C#Cc1cnc2c(c1)C(=O)N([C@H](C)CO)C[C@H](C)[C@@H](CN(C)C(=O)CN1CCOCC1)O2 | inactive
28 | CCS(=O)(=O)N1CC(=O)N2[C@H](CO)[C@H](c3ccc(C4=CCCCC4)cc3)[C@@H]2C1 | inactive
29 | C[C@@H]1CN([C@H](C)CO)C(=O)c2c(c3ccccc3n2C)-c2ccccc2CO[C@@H]1CN(C)Cc1cccc2c1OCCCO2 | inactive
30 | CN1c2ccc(-c3ccc(F)cc3)cc2[C@@H]2[C@@H](CCN2C(=O)c2ccncc2)[C@@H]1CO | inactive
31 | CS(=O)(=O)N(CC(=O)NC1CCCCC1)c1cccc(F)c1 | inactive
32 | C[C@H](CO)N1C[C@H](C)[C@H](CN(C)C(=O)Nc2cc(F)ccc2F)Oc2cc(/C=C/c3ccccc3)ccc2S1(=O)=O | inactive
33 | C[C@@H]1CN([C@H](C)CO)C(=O)c2cc(NC(=O)NC3CCCCC3)ccc2O[C@@H](C)CCCCO[C@@H]1CN(C)Cc1ccc(Cl)c(Cl)c1 | inactive
34 | C[C@H]1CN([C@@H](C)CO)C(=O)Cc2cc(NC(=O)Nc3ccc(C(F)(F)F)cc3)ccc2O[C@H]1CN(C)Cc1ccc(C(=O)Nc2ccccc2N)cc1 | inactive
35 | C[C@H]1CN([C@@H](C)CO)S(=O)(=O)c2ccc(C3=CCCC3)cc2O[C@@H]1CN(C)Cc1ccccc1 | inactive
36 | CC(C)CN(C[C@H]1N[C@H](CO)[C@@H]1c1ccccc1)C(=O)C1CCCCC1 | inactive
37 | CC(C)CC#Cc1ccc2c(c1)O[C@@H](CN(C)C(=O)C1CCCCC1)[C@@H](C)CN([C@H](C)CO)S2(=O)=O | inactive
38 | CCCC#Cc1ccc2c(c1)O[C@@H](CN(C)C(=O)c1ccccc1F)[C@@H](C)CN([C@@H](C)CO)S2(=O)=O | inactive
39 | C[C@@H]1CN([C@@H](C)CO)S(=O)(=O)c2ccc(C#Cc3ccccc3)cc2O[C@H]1CN(C)C(=O)C1CC1 | inactive
